This note sets out measurements from the supplement of paper PMC13172266.

Where a name gives a salt, the structure may show the parent alone.

Holding throughout (test): cell proliferation relative to vehicle (% of vehicle); higher = less growth inhibition
What all share (settings): 72 h

The test system of test [1] is U2932 TK216-resistant clone 2. The essentials:
(§1)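 Parental U2932 cells (ABC-DLBCL) and two clones made resistant to an ETS-targeting agent by almost a year of repeated exposure were treated for 72 h with 348 targeted inhibitors at 500 nM or 50 nM. MTT was then applied for 4 h, the reaction was stopped with 25% SDS, and absorbance was measured on a Cytation 3. Values express proliferation as percent of proliferating cells compared with DMSO vehicle.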

Test [2] deals with U2932 TK216-resistant clone 3. In a few lines: as §1
The next test concerns U2932 parental. In a few lines:
as §1

As to `N[C@@H]1C[C@H]1c1ccccc1` [Tranylcypromine (2-PCPA) HCl], the cell proliferation in test [1] (50 nM) stood at 108; in test [1] (500 nM), 107; in test [2] (50 nM) it was 111; in test [2] (500 nM) it was 102; in the test with U2932 parental (50 nM), 101; with U2932 parental (500 nM), 100.
`C/C(=C\c1csc(C)n1)[C@@H]1C[C@@H]2O[C@@H]2CCC[C@H](C)[C@H](O)[C@@H](C)C(=O)C(C)(C)[C@@H](O)CC(=O)O1` [Epothilone A]: the cell proliferation in test [1] (50 nM) is 12.4; in test [1] (500 nM), 10; in test [2] (50 nM), 7.03; in test [2] (500 nM), 9.75; in the test on U2932 parental (50 nM) it was 9.49; with U2932 parental (500 nM), 10.1.
In the case of `CC(=O)OC(C)(C)/C=C/C(=O)[C@](C)(O)[C@H]1[C@H](O)C[C@@]2(C)[C@@H]3CC=C4[C@H](C[C@H](O)C(=O)C4(C)C)[C@]3(C)C(=O)C[C@]12C` [Cucurbitacin B], the cell proliferation in test [1] (50 nM) was -2.74; in test [1] (500 nM) it was -3.79; in test [2] (50 nM), 0.167; in test [2] (500 nM), -2.48; in the test on U2932 parental (50 nM), -0.672; in the test with U2932 parental (500 nM), -0.512.
`Cn1c(CCCC(=O)O)nc2cc(N(CCCl)CCCl)ccc21` [Bendamustine HCl]: the cell proliferation in test [1] (50 nM) worked out at 111; in test [1] (500 nM), 108; in test [2] (50 nM) it was 102; in test [2] (500 nM), 102; in the test on U2932 parental (50 nM), 99.3; with U2932 parental (500 nM), 90.2.
As for `O=S(=O)(CC1CS1)c1ccc(Oc2ccccc2)cc1` (centres undefined), the cell proliferation in test [1] (50 nM) stood at 102; in test [1] (500 nM) it was 97.6; in test [2] (50 nM), 98.2; in test [2] (500 nM), 104; in the test on U2932 parental (50 nM) it was 95.5; with U2932 parental (500 nM) it was 99.7.
With `CC1=C(O)C(=O)C=C2C1=CC=C1[C@@]2(C)CC[C@@]2(C)[C@@H]3C[C@](C)(C(=O)O)CC[C@]3(C)CC[C@]12C` [Celastrol], the cell proliferation in test [1] (50 nM) amounted to 77.9; in test [1] (500 nM), 18.8; in test [2] (50 nM), 85; in test [2] (500 nM), 27.8; in the test with U2932 parental (50 nM), 80.6; in the test on U2932 parental (500 nM), 24.1.
For `Cn1cc(C2=C(c3cn(C4CCN(Cc5ccccn5)CC4)c4ccccc34)C(=O)NC2=O)c2ccccc21`, the cell proliferation stood at 110 in test [1] (50 nM); 103 in test [1] (500 nM); 99.8 in test [2] (50 nM); 97.1 in test [2] (500 nM); 103 in the test on U2932 parental (50 nM); 107 with U2932 parental (500 nM).
As to `COc1cc2c(cc1OC)C1CC(=O)C(CC(C)C)CN1CC2` (centres undefined) [Tetrabenazine (Xenazine)], the cell proliferation came out at 101 in test [1] (50 nM); 96.2 in test [1] (500 nM); 106 in test [2] (50 nM); 107 in test [2] (500 nM); 103 with U2932 parental (50 nM); 93.2 in the test with U2932 parental (500 nM).
Turning to `CC(O)(CS(=O)(=O)c1ccc(F)cc1)C(=O)Nc1ccc(C#N)c(C(F)(F)F)c1` (centres undefined) [Bicalutamide], the cell proliferation in test [1] (50 nM) was determined as 109; in test [1] (500 nM), 104; in test [2] (50 nM), 103; in test [2] (500 nM), 97.8; in the test on U2932 parental (50 nM), 102; with U2932 parental (500 nM) it was 96.5.
Take `COc1ccc(C[C@H]2NC[C@H](O)[C@H]2OC(C)=O)cc1` [Anisomycin]: the cell proliferation amounted to 55.2 in test [1] (50 nM); 25.4 in test [1] (500 nM); 69 in test [2] (50 nM); 29.3 in test [2] (500 nM); 66.9 with U2932 parental (50 nM); 20.5 in the test with U2932 parental (500 nM).
For `O=C(O)CCCc1ccc(N(CCCl)CCCl)cc1` [Chloroambucil], the cell proliferation in test [1] (50 nM) is 101; in test [1] (500 nM) it was 99.4; in test [2] (50 nM), 98.4; in test [2] (500 nM) it was 101; in the test with U2932 parental (50 nM), 99.7; with U2932 parental (500 nM) it was 98.7.
For the molecule `Cc1sc2c(c1C)C(c1ccc(Cl)cc1)=N[C@@H](CC(=O)OC(C)(C)C)c1nnc(C)n1-2`, the cell proliferation in test [1] (50 nM) was found to be 91; in test [1] (500 nM), 58.9; in test [2] (50 nM), 77.2; in test [2] (500 nM), 57.4; with U2932 parental (50 nM), 92.1; in the test with U2932 parental (500 nM), 55.1.
On to `O=C(O)C(=O)c1cn(Cc2ccccc2)c2ccc(-c3ccc(OC(F)(F)F)cc3)cc12` [Tiplaxtinin (PAI-039)], for which the cell proliferation was 99.5 in test [1] (50 nM); 93.1 in test [1] (500 nM); 100 in test [2] (50 nM); 98.5 in test [2] (500 nM); 102 in the test with U2932 parental (50 nM); 99.3 in the test on U2932 parental (500 nM).
On to `O=P1(NCCCl)OCCCN1CCCl` (centres undefined) [Ifosfamide], for which the cell proliferation in test [1] (50 nM) was found to be 108; in test [1] (500 nM) it was 107; in test [2] (50 nM), 102; in test [2] (500 nM) it was 103; in the test with U2932 parental (50 nM), 103; in the test with U2932 parental (500 nM) it was 93.4.
